# The full ranking holds about 68,000 sequences; the median of “fluorescence intensity (a.u.)” is about 9,100, and the highest 2% start at about 16,000. For the sample, the highest values were picked, then their nearest neighbours and some sequences at random.
# Biological target: OsWRKY34 (Oryza sativa, UniProt Q0JBA9 1-250)
# Experiment: protein-binding microarray (RPBM); PBS, 2% BSA, 51.3 ng/ul salmon testes DNA, 50 uM zinc acetate, 200 nM TF, 25 C, 1 h; high values mean tight binding
# Details: protein: recombinant; tags: N-terminal polyhistidine and DsRed monomer fusion (pET32a); label: CyDye5-dUTP incorporated in the synthesized complementary strand; 3' TTTTT single-stranded linker to array surface; dsDNA, one strand shown
# Method in brief: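 Binding signal is defined as the fluorescence intensity of each feature in arbitrary units, read on an Axon 4000B scanner. Transcription factors with N-terminal polyhistidine and DsRed fusions came from E. coli BL21-CodonPlus and were purified on Ni–NTA. They were incubated at 200 nM for 1 h at 25 °C on a custom Agilent array that had been made double-stranded with Cy5-dUTP, with 50 µM zinc acetate present, and the array was washed.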
# Sequence of OsWRKY34 (Q0JBA9 entry or part of it): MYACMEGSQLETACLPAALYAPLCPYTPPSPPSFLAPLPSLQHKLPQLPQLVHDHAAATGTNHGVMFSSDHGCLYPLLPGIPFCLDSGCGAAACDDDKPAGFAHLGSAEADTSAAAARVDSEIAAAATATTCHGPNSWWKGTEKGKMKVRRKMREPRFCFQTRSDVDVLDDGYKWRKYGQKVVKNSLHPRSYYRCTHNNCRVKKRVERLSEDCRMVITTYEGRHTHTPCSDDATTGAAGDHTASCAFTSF
row,Sequence,binding signal
1,ATACCTCTTGTGTATTAATTAAACATTAGTGTTTCTGTTCCGGAGTCACCTAGTGCAG,48000 fluorescence intensity (a.u.)
2,AGAGCGGGTGGGAGGCGAAGTAGACAGGGGCGGGGCGCATCGGAGTCACCTAGTGCAG,15700 fluorescence intensity (a.u.)
3,CATATACTCTATCCGTTTCTAAATATTTGACGCCGTTGACCGGAGTCACCTAGTGCAG,16200 fluorescence intensity (a.u.)
4,GGCTGCTTCAGGGGCGTGGGAGAGGTTTGGGGTTGGTTCACGGAGTCACCTAGTGCAG,16000 fluorescence intensity (a.u.)
5,TTCCTATGTTTTTCCTGTGTTTTGTAATTCTCTGTTTTACCGGAGTCACCTAGTGCAG,10600 fluorescence intensity (a.u.)
6,TTGTTAATGCTAATTTTATCAACATGTGCTTTTCTTTTTACGGAGTCACCTAGTGCAG,9500 fluorescence intensity (a.u.)
7,GTTCATCAATCTACTGTACTGGCCTCCTTCTCAGCTCTCACGGAGTCACCTAGTGCAG,9300 fluorescence intensity (a.u.)
8,ACTTCACCGGTTTCCGGCGTCCGGCGCGGCGCCTGCAGAACGGAGTCACCTAGTGCAG,9530 fluorescence intensity (a.u.)
9,ATCCGATCTCTCTTCTCATTCTCTTCTCTTGGTTTGGGGTCGGAGTCACCTAGTGCAG,8220 fluorescence intensity (a.u.)
10,TCTTGTGTACGTTGTGTGTTGTCATTGTGTGTCTGTCTTACGGAGTCACCTAGTGCAG,17200 fluorescence intensity (a.u.)
11,GAAATATCAACAACCCTATAAAAAAAGTCAACCCATGTACCGGAGTCACCTAGTGCAG,9120 fluorescence intensity (a.u.)
12,CCTACCCCTACCGCTCCTGCCTGCTTCGCCCGCCGCCGCCCGGAGTCACCTAGTGCAG,8340 fluorescence intensity (a.u.)
13,GGGTGTTTTCAGACGGAGAGAGGCGGCGGCGGCGGCGGGGCGGAGTCACCTAGTGCAG,18500 fluorescence intensity (a.u.)
14,GCTTTTCTTCCTCGACAAGGCCGCCTGCACCACCGTCTCCCGGAGTCACCTAGTGCAG,10500 fluorescence intensity (a.u.)
15,ATGGTGGCCGGTCTTTTTTCCTCTTCGCTCGATGCCAAAACGGAGTCACCTAGTGCAG,8270 fluorescence intensity (a.u.)
16,GTCTCGGTCTTTTCGATCTCGGTCTTTTCGGTTCGGTCTTCGGAGTCACCTAGTGCAG,9340 fluorescence intensity (a.u.)
17,TTCTCCCTTTATTTTTGTTTATATAATTTCCAGATCAAAGCGGAGTCACCTAGTGCAG,8890 fluorescence intensity (a.u.)
18,GCCTGCGCCGATCCCCATCCATTCCGCGAGCGAGCGAGTGCGGAGTCACCTAGTGCAG,8160 fluorescence intensity (a.u.)
19,CCAATTCGCCATCCGTCTGTCGACCGCATCTTAATATCCGCGGAGTCACCTAGTGCAG,17400 fluorescence intensity (a.u.)
20,CATGTAATTCTCTTCACTTTTGCTTGTTTGGGTTGTGAAACGGAGTCACCTAGTGCAG,10100 fluorescence intensity (a.u.)
21,GGGCTGTTGTGTGTGTGTTTTGCGACGTGCCGTGCTGGGCCGGAGTCACCTAGTGCAG,8290 fluorescence intensity (a.u.)
22,ATTGTATTCCTACTTGGACTCTTATTTTCTTTTCTAATTTCGGAGTCACCTAGTGCAG,10300 fluorescence intensity (a.u.)
23,GGAGGTGGAAAATCTTTGTTTTTTTCCTGGTTACGATCTCCGGAGTCACCTAGTGCAG,9150 fluorescence intensity (a.u.)

row,Sequence,binding signal
1,TATTTTTGGGTTGGGTTTGGGTTGGGTTGGGTCGAGTTGGCGGAGTCACCTAGTGCAG,26100 fluorescence intensity (a.u.)
2,TTCGGGTTCAATTTCAGGTTCAGTCGCTTGCTTGGTGCTTCGGAGTCACCTAGTGCAG,8960 fluorescence intensity (a.u.)
3,ACACTACCTTAAAGAAACATCAGTGACATCTCCATCACTCCGGAGTCACCTAGTGCAG,8750 fluorescence intensity (a.u.)
4,ACTGTGAATGTGTGACTAAATGGGCCGAGCCCAACTACTACGGAGTCACCTAGTGCAG,9860 fluorescence intensity (a.u.)
5,TTCTCTCTCTATCTCTCATTTATATATTTAATATATTTGTCGGAGTCACCTAGTGCAG,9250 fluorescence intensity (a.u.)
6,TTTGATTTTGGTCAAAGTCAAACTACTCTAAGTTTGACTACGGAGTCACCTAGTGCAG,13400 fluorescence intensity (a.u.)
7,GTGGGTATGGTTGACTTGACGGACGTACTACTCCATACTACGGAGTCACCTAGTGCAG,8190 fluorescence intensity (a.u.)
8,CACTACCTCAGTATTCTCTACTACTACTCTTTTCTCAGAGCGGAGTCACCTAGTGCAG,8470 fluorescence intensity (a.u.)
9,AACCCTAGCTCTTCACAGCTTCCATGGCTCTTCTCTCTCTCGGAGTCACCTAGTGCAG,12500 fluorescence intensity (a.u.)
10,AACGTACTAATGCATGACACCGTTGACTTTTTTTCAACGTCGGAGTCACCTAGTGCAG,40400 fluorescence intensity (a.u.)
11,TTTCACTTGCTTGTTTTTCATGTCCACACTTCCCAACTCACGGAGTCACCTAGTGCAG,16600 fluorescence intensity (a.u.)
12,TGTACGTGACCAGTAACGCGTTGACCTTTTCTTTGTTGAACGGAGTCACCTAGTGCAG,17000 fluorescence intensity (a.u.)
13,GGGTTGGTTTGGTTTGGTTGCTTCTTCTCTGCTTCAACGGCGGAGTCACCTAGTGCAG,40000 fluorescence intensity (a.u.)
14,TCCGTTTCGGAATGTTTGACGCCGTTGACTTTTTATTACACGGAGTCACCTAGTGCAG,25400 fluorescence intensity (a.u.)
15,TGTGGATGGCGTGGATAAGTTGACAGTTGAAAATACAAAACGGAGTCACCTAGTGCAG,9130 fluorescence intensity (a.u.)
16,TTCACACACGAGTAATTGCAGCCTTGCTTTCTCGAAAAAACGGAGTCACCTAGTGCAG,17100 fluorescence intensity (a.u.)
17,CTATCTTTTTCTCCATCTTTCTCTGTCCGTCCATTCACCCCGGAGTCACCTAGTGCAG,8690 fluorescence intensity (a.u.)
18,TGTTGACTTTTTTTATTAACGTTTAGCATTTATCTTATTTCGGAGTCACCTAGTGCAG,18000 fluorescence intensity (a.u.)
19,CTCCGTCGCCACTCACACCCATGGCCTTGACCGCTACTAGCGGAGTCACCTAGTGCAG,9550 fluorescence intensity (a.u.)
20,CCAATTTTTTTTTCTCCTTTTGCTTTTTTTCATCAAGAACCGGAGTCACCTAGTGCAG,8740 fluorescence intensity (a.u.)
21,TCGGCGGCGAGGTGGTGGCGGTGGCGGTGGTGGGAGTAGTCGGAGTCACCTAGTGCAG,15200 fluorescence intensity (a.u.)
22,CCACAGTTAATTCCACACATACATGCACGCGTCTATATATCGGAGTCACCTAGTGCAG,11200 fluorescence intensity (a.u.)
23,TTTTGCCCTTTTTCTCTCGCCAGCTCGGACCCGTCGTGACCGGAGTCACCTAGTGCAG,8730 fluorescence intensity (a.u.)
